Screening results: PubChem BioAssay, several laboratories
tim10-1 inh: inhibits growth of tim10-1 mutant yeast; S. cerevisiae tim10-1 ts strain growth, BacTiter-Glo, 24 h; inhibition, % at 20 µM; 2.2% of 330,000 active; AID 463190;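 active means inhibition of at least 40%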;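 further: mutant grown at 25 °C; 0% = DMSO wells with yeast and 100% = wells holding no yeast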
tim23-1 inh: tim23-1 yeast growth inhibition; S. cerevisiae tim23-1 growth, BacTiter-Glo luminescence, 24 h; inhibition, % at 20 µM; 1.3% of 330,000 active;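 active means growth inhibition of the mutant yeast at or above 50%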;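 further: temperature-sensitive mutant grown at 25 °C; plate controls were DMSO-treated mutant yeast for no effect and medium wells lacking yeast for full effect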
SUMO Mot1 rescue: inhibitors of SUMOylation pathway: yeast Mot1-301 growth rescue; S. cerevisiae Mot1-301 growth rescue, ATP luminescence, 38.5C; percent above DMSO median, 100 means doubled; growth rescue, % at 18.8 µM; 1% of 320,000 active;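 active means every valid replicate shows activation above 250% relative to neutral control wells; inactive means the rest, any valid replicate at or below 250%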;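 further: OY570 slx delta 5 strain wells were the positive control but not used for scaling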
PfHsp90 yeast 2: reduces growth (ATP signal) of yeast expressing P. falciparum Hsp90 | S. cerevisiae expressing PfHsp90, BacTiter-Glo ATP, 48 h; yeast lacking PDR1 and PDR3 efflux regulators | inhibition, % at 9.4 µM | 0.32% of 310,000 active | AID 504621;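 active means every replicate shows inhibition above about 80%, whatever the replicate mean, limit read from the data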;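 further: 0% = DMSO neutral controls and 100% = 20 µM radicicol positive controls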
TIM10 inh: inhibits growth of TIM10 yeast strain. inhibition, % at 10 µM. 1.4% of 330,000 active. AID 463195. S. cerevisiae TIM10 strain growth, BacTiter-Glo luminescence, 24 h;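 active means inhibition of 40% or more at the single tested concentration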;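 further: wild-type TIM10 isogenic control strain grown at permissive 25 °C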
tim10-1 confirm: tim10-1 yeast growth inhibition, confirmed; shares compounds with tim10-1 inh; S. cerevisiae tim10-1 ts strain growth, BacTiter-Glo, 24 h; inhibition, % at 20 µM; 56% of 7,400 active; AID 463213;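 active means inhibition of yeast growth at or above a set limit in either of two repeat tests at 20 µM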;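 further: tim10-1 mutant grown at permissive 25 °C to find synthetic lethal compounds; 0% = DMSO yeast wells and 100% = medium wells without yeast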
TIM10 conf: confirmation of TIM10 yeast growth inhibitors. shares compounds with TIM10 inh. S. cerevisiae tim10 strain growth, BacTiter-Glo luminescence, 24 h. inhibition, % at 10 µM. 63% of 4,600 active. AID 463215;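 active means inhibition of yeast growth at or above a set limit in either of two replicates at 10 µM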;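 further: this counterscreen used the strain with wild-type TIM10; 0% = yeast with DMSO and 100% = medium wells lacking yeast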
tim23-1 conf: confirmation of tim23-1 mutant yeast growth inhibitors | shares compounds with tim23-1 inh | S. cerevisiae tim23-1 growth, BacTiter-Glo luminescence, 24 h | inhibition, % at 20 µM | 83% of 4,400 active | AID 463218;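 active means inhibition above about 39% in either of two replicate wells at 20 µM, limit read from the data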;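 further: temperature-sensitive tim23-1 mutant grown at 25 °C; 0% = DMSO wells with yeast and 100% = medium wells without yeast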
* marks the source's active call; other numbers are inactive results; nt = not tested or not shown. The list is not random: actives were taken first. Their share in the collection is about 4.4%.

SMILES | tim10-1 inh | tim23-1 inh | SUMO Mot1 rescue | PfHsp90 yeast 2 | TIM10 inh | tim10-1 confirm | TIM10 conf | tim23-1 conf
O=C(NCC1CC1)c1ccc2c3n(nc2c1)-c1ccc(Cl)cc1CO3 | 48* | 67* | 26 | -20 | 54* | 35* | 57* | 53*
CC(C)NC(=O)/C(C#N)=C/c1cccc(NC(=O)c2ccccc2Cl)c1 | 70* | 78* | -21 | -2 | 63* | 67* | 1 | 67*
Cc1cccc(C(=O)NCC(=O)N2CCN(c3ccccn3)CC2)c1 | -11 | -3 | 9 | nt | -10 | nt | nt | nt
NNC(=O)c1[nH]c(-c2ccccc2)cc1-c1ccccc1 | 57* | 53* | -5 | -9 | 41* | 44* | 21 | 46*
COc1ccc(S(=O)(=O)N2CCN(Cc3cccc(F)c3)CC2)cc1 | 14 | 33 | -1 | -3 | -21 | nt | nt | nt
N#C/C(=C\c1c(Cl)cccc1Cl)c1nc2ccccc2[nH]1 | 63* | 61* | -19 | -12 | 48* | 53* | 52* | 73*
O=[N+]([O-])c1ccc(NC(=S)NCCc2ccccc2)cc1 | 67* | 52* | -11 | -6 | 59* | 57* | 52* | 69*
Cc1noc(C)c1C(=O)OCC(=O)Nc1ncc(Cl)c(C)c1Cl | 2 | 14 | 120 | nt | -8 | nt | nt | nt
Cc1ccc(NC(=S)c2ccncc2)cc1 | 20 | 7 | 20 | -3 | 1 | nt | nt | nt
COc1ccc(N(Cc2ccccc2)S(=O)(=O)c2cccc(C(=O)NCC3CCCO3)c2)cc1 (centres undefined) | 25 | 22 | nt | 16 | 17 | nt | nt | nt
CC(C)(C)OC(=O)N/N=C\c1ccc([N+](=O)[O-])s1 | 75* | 78* | 115 | 17 | 58* | 50* | 71* | 64*
O=c1oc(-c2ccco2)nc2sc3c(c12)CCCC3 | 46* | 54* | -2 | -27 | 47* | 31* | 43* | 42*
COc1cccc(C(=O)O/N=C(\N)c2ccc(C)cc2)c1 | 57* | 69* | 0 | -17 | 72* | 41* | 82* | 71*
Cc1ccc(-c2nc3cccnc3s2)cc1NS(=O)(=O)c1cccs1 | 43* | 58* | -5 | -38 | 6 | 32* | nt | 53*
C#CCn1c(S(=O)(=O)Cc2ccc(OC)cc2)nc(-c2ccccc2)c1-c1ccccc1 | 47* | 48 | -13 | nt | 45* | 41* | 24 | nt
CN=C1S/C(=C\c2ccc(O)c(Br)c2)C(=O)N1C | 56* | 62* | -26 | 28 | 37 | 50* | nt | 63*
CCn1c(C)nc2cc(-c3nc4n(n3)Cc3ccccc3-4)ccc21 | 60* | 65* | -8 | 55 | 54* | 51* | 49* | 68*
CCOc1ccc(-n2c(C)nc3c(cnn3-c3ccc(Cl)cc3)c2=O)cc1 | nt | nt | nt | -13 | nt | nt | nt | nt
O=C(Nc1ccc(Br)c(C(F)(F)F)c1)c1ccc(C(F)(F)F)cc1 | 45* | 81* | -2 | nt | 72* | 48* | 81* | 5
CCN(CC(=O)NCc1cccs1)C(=O)c1ccc(S(=O)(=O)N(CC)c2ccccc2)cc1 | 9 | 24 | 0 | 9 | 5 | nt | nt | nt
COC(=O)c1cccc(NC(=O)c2ccc3c(c2)C(=O)N(Cc2cccnc2)C3=O)c1C | -22 | 1 | -1 | 10 | -13 | nt | nt | nt
Cc1cc(C(C#N)c2ccc(Cl)cc2)c(Cl)cc1NC(=O)c1cc(I)cc(I)c1O (centres undefined) | 43* | 70* | 1 | -27 | 38 | 45* | nt | 61*
O=C(c1cc(S(=O)(=O)N2CCOCC2)c(Cl)cc1Cl)N1CCN(S(=O)(=O)c2cccc(F)c2)CC1 | -4 | 0 | 0 | nt | 6 | nt | nt | nt
CC(C)OC(=O)n1c(=S)oc2ccccc21 | 53* | 76* | 28 | -39 | 47* | 37* | 26 | 67*
Cc1ccc(O)c(-c2cc3ccccc3[nH]2)c1 | 53* | 8 | -10 | -10 | 46* | 40* | 47* | nt
SMILES | tim10-1 inh | tim23-1 inh | SUMO Mot1 rescue | PfHsp90 yeast 2 | TIM10 inh | tim10-1 confirm | TIM10 conf | tim23-1 conf
O=C(Cc1ccc(F)cc1)Nc1c(C(=O)N2CCN(c3ncccn3)CC2)oc2ccccc12 | 18 | 38 | -3 | 14 | 25 | nt | nt | nt
CC(=O)O/N=C(/c1nonc1N)N1CCN(c2ccc([N+](=O)[O-])cc2Cl)CC1 | 62* | 63* | 14 | 14 | 75* | 67* | 85* | 75*
COc1ccc(-c2cc(C(=O)N3CCN(c4ccccc4F)CC3)c3ccccc3n2)c(OC)c1 | 54* | 57* | 0 | 104* | 39 | 58* | nt | 58*
CN1C(=O)/C(=C/c2cc(N=Nc3ccccc3)ccc2O)SC1=S | 51* | 55* | -22 | 29 | 36 | 41* | nt | 65*
Nc1ncnc2c1ncn2[C@@H]1O[C@H](COP(=O)(O)OP(=O)(O)OP(=O)(O)O)[C@@H](O)[C@H]1O | 84* | 84* | -60 | 88* | 70* | 80* | 68* | 87*
O=C(O)C1CCCCC1C(=O)Nc1ccc(S(=O)(=O)N2CCCCC2)cc1 (centres undefined) | -24 | 2 | -6 | 31 | 13 | nt | nt | nt
Cc1cc(N/N=C/c2ccc(O)cc2O)nc(-c2ccccc2O)n1 | nt | nt | 15 | -63 | nt | nt | nt | nt
Nc1ccc2c(c1)C(=O)C(=O)c1ccccc1-2 | 92* | 73* | 91 | 14 | 94* | 92* | 99* | 69*
COc1cc(OC)cc(C(=O)Nn2c(C)nc3ccccc3c2=O)c1 | 3 | -7 | -27 | -5 | 12 | nt | nt | nt
O=C1c2ccccc2-c2n[nH]c3cccc1c23 | 59* | 67* | nt | -26 | 33 | 25 | nt | 67*
O=c1cc(N=Nc2ccc(Cl)cc2)[nH]c(=O)[nH]1 | nt | nt | 224 | 30 | nt | nt | nt | nt
COC(=O)[C@@]1(Cc2ccccc2)[C@H]2C(=O)N(C)C(=O)[C@H]2[C@H]2CN=C(SCc3ccccc3)N21 | 12 | 32 | nt | 6 | 3 | nt | nt | nt
CCCNC(=O)c1ccc2c(c1)C1C3CCC(C3)C1C(c1ccccc1)N2 (centres undefined) | 47* | 53* | -8 | -16 | 37 | 44* | nt | 57*
Oc1ccc(-c2csc(-c3cccnc3)n2)cc1O | -17 | -34 | -10 | -15 | 13 | nt | nt | nt
CNC(=S)/N=C/NOCc1c(Cl)cccc1Cl | 63* | 54* | -10 | 49 | 53* | 55* | 54* | 60*
O=C(OCC(=O)N1CCN(C(=O)c2ccco2)CC1)c1ccc(Cl)cc1 | -29 | -12 | 11 | -1 | -11 | nt | nt | nt
O=C(Cn1c(-c2ccccc2)noc1=O)Nc1ccc(S(=O)(=O)N2CCOCC2)cc1 | 8 | 2 | 4 | 0 | 3 | nt | nt | nt
O=C(O)c1ccc2c(c1)C(=O)N(c1ccccc1-c1ccccc1)C2=O | 12 | 2 | 1 | -28 | 2 | nt | nt | nt
